Compounds without any hit were thinned out: in the full panel of roughly 83,000, 20% have a hit.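 Values shown are percent growth following 48 h exposure of cells in 96-well plates to a single concentration of compound; below 10 was considered active.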 A number with no mark means an inactive call. Activity calls are given as the source filed them.

The first assay concerns OVCAR-3 ovarian. The assay is described as follows: NCI-60 one-dose screen, 48 h (100 = growth as untreated, 0 = no growth, -100 = all killed). The settings on record: 10 µM unless noted.
On to `CN(C)CCCNC(=O)c1cncnc1Nc1ccc2c(ccn2Cc2cccc(F)c2)c1`, for which the growth was 93.4%.
Take `CCOC(=O)/C(=C(/C)NCC(C)C)c1cc(O)c(O)c2c(C)cc(=O)[nH]c12`: the growth is 6.74% (active).
Still for that read-out and setting: the value for `COc1ccc(Nc2ncc(C#N)c(NCCCNC(=O)C3CCC3)n2)cc1` was 70.2%; that for `C=C1SC(=Nc2ccccc2Cl)N(C(=O)c2sc3ccccc3c2Cl)C1(C)C` was 39.6%.
Same read-out and setting: with `CN1CC(c2ccc(Br)cc2)C(C(=O)c2ccc(Br)cc2)C12C(=O)Nc1ccccc12` (stereo not drawn) the figure was 79.3%; with `CC(C)Cc1nc(Nc2ccccc2)[nH]c(=O)c1C#N`, 30.8%.
As for `CC(C)(C)c1ccc(S(=O)(=O)Oc2ccc(-c3sc4cc(OS(=O)(=O)c5ccc(C(C)(C)C)cc5)ccc4c3C(=O)c3ccc(OCCN4CCCCC4)cc3)cc2)cc1`, the growth was 102%.
Still for that read-out and setting: the value for `Nc1ncccc1O` was 131%; that for `COc1cc(C[C@H]2COc3cc(O)cc(O)c3C2=O)ccc1O` was 14.1%; that for `CCN(CC)C(=O)CC1=C(C)/C(=C/c2[nH]c(-c3ccc[nH]3)cc2OC)N=C1C` was 11.1%.
Still for that read-out and setting: the value for `COc1ccc(C2CC(c3ccccc3)=NN2C(=O)c2cc(OC)c(OC)c(OC)c2)cc1O` (stereo not drawn) was 17%; that for `C[C@@H]1CN(c2cnc(C(=O)Nc3cc(F)cc4cccnc34)cn2)C[C@H](C)N1` was 39.5%; that for `O=C(Nc1cc(Cl)ccc1O)c1ccccc1Nc1ccnc(C(F)(F)F)c1` was -6.87% (active).
On the same count and under the same terms, the value for `O=c1ccc2ccc(OCCN3CCCCC3)cc2o1` was 113%.
For the compound `CC1(C)CC(=O)C2=C(C1)C(c1ccc(Cl)cc1)n1ncc(C#N)c1N2` (stereo not drawn), the growth is 113%.
Turning to `CCOC(=O)C1=C(CCl)N(C)C(=O)NC1c1ccc2c(c1)OCO2` (stereo not drawn), the growth is 25.2%.
Still for that read-out and setting: the value for `COc1ccc(-c2cc(C(=O)N3N=C(c4ccc(N)cc4)CC3c3ccc(Cl)cc3)c3ccccc3n2)cc1` (stereo not drawn) was 3.86% (active); that for `Cn1cc(-c2csc(-c3cn(C)c4ccccc34)n2)c2cnccc21` was 43.9%.
Still for that read-out and setting: the value for `CC(C)c1ccc2c(c1)CC[C@H]1[C@](C)(C(=O)OCC#CCN3CCCC3)CCC[C@]21C` was 77.6%; that for `Cc1cc(=O)n(C(=S)Nc2ccc(Cl)cc2)c2cc(O)ccc12` was 100%; that for `O=C1Nc2ccc(Cl)cc2/C1=C/c1ccc[nH]1` was 90.5%.
The same measure, in the same setting: with `COc1nc(/C=C\Nc2ccc3c(c2)OCCOCCOCCOCCO3)nc(OC)n1` the figure was 99.2%; with `CC1=C2CC/C(C)=C/CC[C@]3(C)O[C@H]3CC/C(C)=C/[C@H]2OC1`, 110%.
`CCN1C(=O)N(CC)C2C1NN=c1s/c(=C\c3ccc(OC)cc3)c(=O)n12` (stereo not drawn): the growth is -16.5% (active).
The same measure, in the same setting: the value for `Cc1nn(C)c2ncnc(N/N=C/c3cccc(O)c3O)c12` was 25.5%; that for `CC(C)C1C2=C(NCCN1C(=O)c1ccncc1)C(C)(C)N(Cc1ccccc1)C2=O` (stereo not drawn) was 102%.
As for `CN(C)c1ccc(C(=S)c2ccc(N(C)C)cc2)cc1`, the growth was 80.7%.
For the compound `CSc1ccc(N2C(=N)C(=S)N(c3ccc(C)cc3)C2=O)cc1`, the growth was 105%.
Turning to `CCOC(=O)C/C(=N\Nc1cc(=O)[nH]c2ccc(C)cc12)C(=O)OCC`, the growth was 101%.
Still for that read-out and setting: the value for `Clc1ccc(Nc2ncc(Cc3cccc(Cl)c3Cl)s2)cc1` was 100%; that for `CCOC(=O)c1nnn(-c2no[n+]([O-])c2-c2ccc(OC)cc2)c1COc1cccc2cccnc12` was 16.8%.
On the same count and under the same terms, with `NC(=O)c1ccccc1OCC(=O)Nc1ccc(Cl)c(Cl)c1` the figure was 95.4%.
For the compound `C=C1CC[C@@H]2C(C)(C)[C@H](O)CC[C@@]2(C)[C@@H]1COc1ccc2ccc(=O)oc2c1`, the growth is 46.8%.
On the same count and under the same terms, with `O=S(Nc1ccccc1)c1ccc(Cl)cc1` (stereo not drawn) the figure was 112%.
Still for that read-out and setting: with `COc1cccc(-c2cn3nc(-c4cn(C)c5ccccc45)sc3n2)c1` the figure was 99.2%.
Take `COc1cc2c(cc1-c1c(C)noc1C)ncc1nc(CN3CCOCC3)n([C@H](C)COC(F)F)c12`: the growth was 23.1%.
Still for that read-out and setting: the value for `CN1c2ccccc2S(=O)(=O)n2c(SCC(=O)Nc3nc4ccc(F)cc4s3)nnc21` was 124%.
As for `O=S(=O)(Nc1cc(Sc2nc3ccccc3s2)c(O)c2ccccc12)c1ccc2ccccc2c1`, the growth was 82.6%.
Same read-out and setting: with `Cn1c(C#N)ccc1-c1ccc(F)c(NC(=O)c2ccc(F)cc2)c1` the figure was 77%.

The subject of the next assay is HS 578T breast. The description is as above. The settings on record: 10 µM unless noted.
For the compound `CN(C)CCCNC(=O)c1cncnc1Nc1ccc2c(ccn2Cc2cccc(F)c2)c1`, the growth is 81.3%.
On the same count and under the same terms, with `CCOC(=O)/C(=C(/C)NCC(C)C)c1cc(O)c(O)c2c(C)cc(=O)[nH]c12` the figure was 79.5%; with `COc1ccc(Nc2ncc(C#N)c(NCCCNC(=O)C3CCC3)n2)cc1`, 47.7%.
The same measure, in the same setting: with `C=C1SC(=Nc2ccccc2Cl)N(C(=O)c2sc3ccccc3c2Cl)C1(C)C` the figure was 73.5%.
The same measure, in the same setting: the value for `CN1CC(c2ccc(Br)cc2)C(C(=O)c2ccc(Br)cc2)C12C(=O)Nc1ccccc12` (stereo not drawn) was 89.3%; that for `CC(C)Cc1nc(Nc2ccccc2)[nH]c(=O)c1C#N` was 36.2%; that for `CC(C)(C)c1ccc(S(=O)(=O)Oc2ccc(-c3sc4cc(OS(=O)(=O)c5ccc(C(C)(C)C)cc5)ccc4c3C(=O)c3ccc(OCCN4CCCCC4)cc3)cc2)cc1` was 104%.
For `Nc1ncccc1O`, the growth is 109%.
Still for that read-out and setting: the value for `COc1cc(C[C@H]2COc3cc(O)cc(O)c3C2=O)ccc1O` was 13.7%; that for `CCN(CC)C(=O)CC1=C(C)/C(=C/c2[nH]c(-c3ccc[nH]3)cc2OC)N=C1C` was 10.9%.
Same read-out and setting: the value for `COc1ccc(C2CC(c3ccccc3)=NN2C(=O)c2cc(OC)c(OC)c(OC)c2)cc1O` (stereo not drawn) was 23.5%; that for `C[C@@H]1CN(c2cnc(C(=O)Nc3cc(F)cc4cccnc34)cn2)C[C@H](C)N1` was 76.8%.
Same read-out and setting: with `O=C(Nc1cc(Cl)ccc1O)c1ccccc1Nc1ccnc(C(F)(F)F)c1` the figure was -2.86% (active).
Regarding `O=c1ccc2ccc(OCCN3CCCCC3)cc2o1`, the growth is 96.5%.
Same read-out and setting: the value for `CC1(C)CC(=O)C2=C(C1)C(c1ccc(Cl)cc1)n1ncc(C#N)c1N2` (stereo not drawn) was 98.1%; that for `CCOC(=O)C1=C(CCl)N(C)C(=O)NC1c1ccc2c(c1)OCO2` (stereo not drawn) was 50%; that for `COc1ccc(-c2cc(C(=O)N3N=C(c4ccc(N)cc4)CC3c3ccc(Cl)cc3)c3ccccc3n2)cc1` (stereo not drawn) was 16.4%.
As to `Cn1cc(-c2csc(-c3cn(C)c4ccccc34)n2)c2cnccc21`, the growth was 97.5%.
Still for that read-out and setting: with `CC(C)c1ccc2c(c1)CC[C@H]1[C@](C)(C(=O)OCC#CCN3CCCC3)CCC[C@]21C` the figure was 87.6%; with `Cc1cc(=O)n(C(=S)Nc2ccc(Cl)cc2)c2cc(O)ccc12`, 109%; with `O=C1Nc2ccc(Cl)cc2/C1=C/c1ccc[nH]1`, 114%.
Same read-out and setting: with `COc1nc(/C=C\Nc2ccc3c(c2)OCCOCCOCCOCCO3)nc(OC)n1` the figure was 89.9%.
On the same count and under the same terms, with `CC1=C2CC/C(C)=C/CC[C@]3(C)O[C@H]3CC/C(C)=C/[C@H]2OC1` the figure was 108%; with `CCN1C(=O)N(CC)C2C1NN=c1s/c(=C\c3ccc(OC)cc3)c(=O)n12` (stereo not drawn), 21.6%.
As to `Cc1nn(C)c2ncnc(N/N=C/c3cccc(O)c3O)c12`, the growth is 52.3%.
On to `CC(C)C1C2=C(NCCN1C(=O)c1ccncc1)C(C)(C)N(Cc1ccccc1)C2=O` (stereo not drawn), for which the growth is 109%.
Same read-out and setting: the value for `CN(C)c1ccc(C(=S)c2ccc(N(C)C)cc2)cc1` was 94.1%; that for `CSc1ccc(N2C(=N)C(=S)N(c3ccc(C)cc3)C2=O)cc1` was 96%; that for `CCOC(=O)C/C(=N\Nc1cc(=O)[nH]c2ccc(C)cc12)C(=O)OCC` was 91.8%.
Same read-out and setting: the value for `Clc1ccc(Nc2ncc(Cc3cccc(Cl)c3Cl)s2)cc1` was 102%; that for `CCOC(=O)c1nnn(-c2no[n+]([O-])c2-c2ccc(OC)cc2)c1COc1cccc2cccnc12` was 24.8%; that for `NC(=O)c1ccccc1OCC(=O)Nc1ccc(Cl)c(Cl)c1` was 98.7%.
`C=C1CC[C@@H]2C(C)(C)[C@H](O)CC[C@@]2(C)[C@@H]1COc1ccc2ccc(=O)oc2c1`: the growth is 69.8%.
On the same count and under the same terms, the value for `O=S(Nc1ccccc1)c1ccc(Cl)cc1` (stereo not drawn) was 84.6%.
The same measure, in the same setting: with `COc1cccc(-c2cn3nc(-c4cn(C)c5ccccc45)sc3n2)c1` the figure was 85.7%; with `COc1cc2c(cc1-c1c(C)noc1C)ncc1nc(CN3CCOCC3)n([C@H](C)COC(F)F)c12`, 30%.
Still for that read-out and setting: the value for `CN1c2ccccc2S(=O)(=O)n2c(SCC(=O)Nc3nc4ccc(F)cc4s3)nnc21` was 80.4%; that for `O=S(=O)(Nc1cc(Sc2nc3ccccc3s2)c(O)c2ccccc12)c1ccc2ccccc2c1` was 101%.
With `Cn1c(C#N)ccc1-c1ccc(F)c(NC(=O)c2ccc(F)cc2)c1`, the growth is 71.5%.

These data come from PubChem BioAssay (NCI).
